Reference: the supplement of paper PMC11732987, “Enantioselective OTUD7B fragment discovery through chemoproteomics screening and high-throughput optimisation” (Communications Chemistry, 2025)

Key:
Assay in all cases: log2 ratio of Biotin-Ahx-Ub-VS probe labelling (fragment/DMSO); higher = less target engagement (more negative = stronger competition), active = hit call of the paper (q ≤ 0.05, log2 ratio ≤ -1)
Details in all cases: compound concentration: 200 uM; treatment time: 3 h
USP42 = biological target: T1, USP42 (UniProt Q9H9J4)
T1 sequence (whole entry): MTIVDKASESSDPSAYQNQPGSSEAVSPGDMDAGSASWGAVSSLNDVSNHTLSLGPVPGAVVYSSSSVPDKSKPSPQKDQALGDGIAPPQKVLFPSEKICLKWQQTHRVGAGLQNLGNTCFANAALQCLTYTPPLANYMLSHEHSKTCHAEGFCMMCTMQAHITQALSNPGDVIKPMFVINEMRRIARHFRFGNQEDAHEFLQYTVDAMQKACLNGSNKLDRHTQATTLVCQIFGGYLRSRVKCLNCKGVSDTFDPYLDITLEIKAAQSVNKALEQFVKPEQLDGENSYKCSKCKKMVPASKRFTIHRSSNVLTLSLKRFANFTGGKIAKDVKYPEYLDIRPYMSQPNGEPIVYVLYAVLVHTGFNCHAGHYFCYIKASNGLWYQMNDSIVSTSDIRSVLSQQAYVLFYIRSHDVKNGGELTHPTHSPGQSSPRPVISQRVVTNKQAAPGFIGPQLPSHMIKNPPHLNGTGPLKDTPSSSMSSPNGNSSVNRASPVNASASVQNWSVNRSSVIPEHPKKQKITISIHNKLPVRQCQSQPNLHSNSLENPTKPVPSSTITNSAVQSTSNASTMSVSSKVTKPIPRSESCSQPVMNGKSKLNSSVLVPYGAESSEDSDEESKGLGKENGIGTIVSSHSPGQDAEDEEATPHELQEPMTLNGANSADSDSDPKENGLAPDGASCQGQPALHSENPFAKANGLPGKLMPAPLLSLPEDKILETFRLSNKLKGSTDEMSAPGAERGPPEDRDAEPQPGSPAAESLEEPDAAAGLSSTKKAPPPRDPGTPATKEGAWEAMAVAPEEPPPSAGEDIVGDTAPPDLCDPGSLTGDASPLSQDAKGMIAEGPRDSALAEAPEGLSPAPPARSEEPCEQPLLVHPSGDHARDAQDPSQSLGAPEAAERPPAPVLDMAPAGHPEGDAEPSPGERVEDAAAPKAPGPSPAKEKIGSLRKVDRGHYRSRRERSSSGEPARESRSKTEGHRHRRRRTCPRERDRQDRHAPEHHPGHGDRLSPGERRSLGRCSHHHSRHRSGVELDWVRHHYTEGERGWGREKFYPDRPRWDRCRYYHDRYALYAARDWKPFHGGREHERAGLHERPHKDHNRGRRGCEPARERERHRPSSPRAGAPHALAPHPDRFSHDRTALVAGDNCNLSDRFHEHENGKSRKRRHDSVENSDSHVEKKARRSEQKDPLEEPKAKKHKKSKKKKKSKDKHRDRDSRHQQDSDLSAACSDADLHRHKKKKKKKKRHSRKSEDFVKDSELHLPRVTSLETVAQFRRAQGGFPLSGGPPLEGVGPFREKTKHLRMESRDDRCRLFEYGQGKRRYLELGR
In short: (§1)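 HEK293T lysate (495 µg per sample, in Tris/CHAPS/IGEPAL buffer with protease inhibitors) was exposed in triplicate for 3 h to fragment at 200 µM or to vehicle, then to Biotin-Ahx-Ub-VS at 0.5 µM final for 1 h. Labelled DUBs were enriched on NeutrAvidin, digested with LysC and trypsin, and analysed by diaPASEF LC-MS/MS. Spectronaut label-free quantities were normalised to the global median, and values are average log2 ratios of fragment over vehicle from an unpaired t-test. Only proteins with ≥2 unique peptides were used.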

USP46 = USP46 (UniProt P62068)
Sequence of USP46 (P62068 whole entry): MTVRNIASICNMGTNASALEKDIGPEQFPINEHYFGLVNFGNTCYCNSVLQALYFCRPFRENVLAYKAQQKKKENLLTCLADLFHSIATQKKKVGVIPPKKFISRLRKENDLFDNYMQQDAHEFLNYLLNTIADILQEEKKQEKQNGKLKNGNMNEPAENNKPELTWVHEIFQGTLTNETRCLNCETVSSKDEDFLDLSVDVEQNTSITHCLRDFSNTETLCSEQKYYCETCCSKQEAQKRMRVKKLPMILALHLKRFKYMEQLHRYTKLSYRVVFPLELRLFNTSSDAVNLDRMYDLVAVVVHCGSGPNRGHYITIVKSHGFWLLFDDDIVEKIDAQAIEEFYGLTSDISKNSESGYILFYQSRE
In short: as §1

USP47 = biological target: T2, USP47 (UniProt Q96K76)
T2 sequence (whole entry): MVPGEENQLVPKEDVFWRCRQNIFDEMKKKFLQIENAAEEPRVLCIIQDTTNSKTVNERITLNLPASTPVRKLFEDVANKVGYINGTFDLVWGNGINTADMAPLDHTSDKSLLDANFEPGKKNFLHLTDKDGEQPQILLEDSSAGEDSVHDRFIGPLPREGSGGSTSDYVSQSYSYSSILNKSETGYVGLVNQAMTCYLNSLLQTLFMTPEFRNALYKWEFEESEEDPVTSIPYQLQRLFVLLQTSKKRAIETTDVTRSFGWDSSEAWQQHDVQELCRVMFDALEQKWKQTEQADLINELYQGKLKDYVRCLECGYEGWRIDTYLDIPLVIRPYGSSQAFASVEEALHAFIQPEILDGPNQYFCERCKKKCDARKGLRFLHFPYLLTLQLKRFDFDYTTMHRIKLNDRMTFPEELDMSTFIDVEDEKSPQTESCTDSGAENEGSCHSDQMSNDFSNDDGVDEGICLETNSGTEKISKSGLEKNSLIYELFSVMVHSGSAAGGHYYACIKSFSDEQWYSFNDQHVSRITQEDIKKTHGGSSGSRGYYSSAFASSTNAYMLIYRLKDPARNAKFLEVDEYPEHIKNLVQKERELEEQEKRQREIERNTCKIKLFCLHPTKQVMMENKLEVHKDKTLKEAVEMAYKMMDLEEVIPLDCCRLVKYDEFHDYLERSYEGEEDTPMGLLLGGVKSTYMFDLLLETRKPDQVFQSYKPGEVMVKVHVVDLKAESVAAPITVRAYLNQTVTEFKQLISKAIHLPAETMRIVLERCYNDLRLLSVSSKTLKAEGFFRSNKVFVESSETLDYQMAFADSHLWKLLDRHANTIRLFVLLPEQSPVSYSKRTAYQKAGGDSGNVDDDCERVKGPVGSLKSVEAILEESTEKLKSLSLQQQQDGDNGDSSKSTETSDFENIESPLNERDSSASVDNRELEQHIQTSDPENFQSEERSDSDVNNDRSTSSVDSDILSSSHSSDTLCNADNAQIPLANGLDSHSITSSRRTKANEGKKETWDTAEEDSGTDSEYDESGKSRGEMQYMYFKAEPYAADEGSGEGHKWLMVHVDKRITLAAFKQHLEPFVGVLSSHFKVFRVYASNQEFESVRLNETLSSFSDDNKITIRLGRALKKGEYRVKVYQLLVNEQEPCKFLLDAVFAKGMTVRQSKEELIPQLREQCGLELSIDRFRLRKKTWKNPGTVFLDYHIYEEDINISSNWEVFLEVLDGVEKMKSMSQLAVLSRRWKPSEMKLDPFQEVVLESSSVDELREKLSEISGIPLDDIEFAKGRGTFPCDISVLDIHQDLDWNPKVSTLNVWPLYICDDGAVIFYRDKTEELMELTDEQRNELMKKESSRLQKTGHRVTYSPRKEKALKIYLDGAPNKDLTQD
In short: as §1

USP48 = biological target: T3, USP48 (UniProt Q86UV5)
T3 sequence (whole entry): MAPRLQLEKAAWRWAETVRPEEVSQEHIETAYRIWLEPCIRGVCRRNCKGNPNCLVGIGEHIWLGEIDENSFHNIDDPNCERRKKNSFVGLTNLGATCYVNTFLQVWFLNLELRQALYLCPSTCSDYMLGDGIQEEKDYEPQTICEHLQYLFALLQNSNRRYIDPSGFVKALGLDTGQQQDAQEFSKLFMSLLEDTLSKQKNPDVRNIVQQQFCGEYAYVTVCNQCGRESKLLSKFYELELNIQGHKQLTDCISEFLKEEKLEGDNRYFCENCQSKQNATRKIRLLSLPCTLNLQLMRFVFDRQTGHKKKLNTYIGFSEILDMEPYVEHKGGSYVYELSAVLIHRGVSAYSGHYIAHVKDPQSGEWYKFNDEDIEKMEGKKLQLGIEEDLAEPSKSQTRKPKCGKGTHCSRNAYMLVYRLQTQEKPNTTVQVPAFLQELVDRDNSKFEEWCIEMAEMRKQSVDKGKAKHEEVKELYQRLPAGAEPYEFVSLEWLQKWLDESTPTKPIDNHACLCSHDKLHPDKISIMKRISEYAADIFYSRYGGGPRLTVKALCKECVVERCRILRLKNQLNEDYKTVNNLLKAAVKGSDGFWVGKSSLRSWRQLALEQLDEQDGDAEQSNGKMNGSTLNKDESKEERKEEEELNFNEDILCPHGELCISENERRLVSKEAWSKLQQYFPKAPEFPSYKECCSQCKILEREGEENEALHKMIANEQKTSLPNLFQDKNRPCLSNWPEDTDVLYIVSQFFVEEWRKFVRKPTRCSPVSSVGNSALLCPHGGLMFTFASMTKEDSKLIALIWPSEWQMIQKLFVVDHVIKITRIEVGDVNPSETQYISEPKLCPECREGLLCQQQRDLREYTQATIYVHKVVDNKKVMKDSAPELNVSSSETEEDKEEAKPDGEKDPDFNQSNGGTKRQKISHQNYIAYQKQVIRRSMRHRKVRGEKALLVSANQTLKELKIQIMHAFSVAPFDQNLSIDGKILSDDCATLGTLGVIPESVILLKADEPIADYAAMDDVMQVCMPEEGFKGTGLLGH
In short: as §1

USP5 = biological target: T4, USP5 (UniProt P45974)
T4 sequence (whole entry): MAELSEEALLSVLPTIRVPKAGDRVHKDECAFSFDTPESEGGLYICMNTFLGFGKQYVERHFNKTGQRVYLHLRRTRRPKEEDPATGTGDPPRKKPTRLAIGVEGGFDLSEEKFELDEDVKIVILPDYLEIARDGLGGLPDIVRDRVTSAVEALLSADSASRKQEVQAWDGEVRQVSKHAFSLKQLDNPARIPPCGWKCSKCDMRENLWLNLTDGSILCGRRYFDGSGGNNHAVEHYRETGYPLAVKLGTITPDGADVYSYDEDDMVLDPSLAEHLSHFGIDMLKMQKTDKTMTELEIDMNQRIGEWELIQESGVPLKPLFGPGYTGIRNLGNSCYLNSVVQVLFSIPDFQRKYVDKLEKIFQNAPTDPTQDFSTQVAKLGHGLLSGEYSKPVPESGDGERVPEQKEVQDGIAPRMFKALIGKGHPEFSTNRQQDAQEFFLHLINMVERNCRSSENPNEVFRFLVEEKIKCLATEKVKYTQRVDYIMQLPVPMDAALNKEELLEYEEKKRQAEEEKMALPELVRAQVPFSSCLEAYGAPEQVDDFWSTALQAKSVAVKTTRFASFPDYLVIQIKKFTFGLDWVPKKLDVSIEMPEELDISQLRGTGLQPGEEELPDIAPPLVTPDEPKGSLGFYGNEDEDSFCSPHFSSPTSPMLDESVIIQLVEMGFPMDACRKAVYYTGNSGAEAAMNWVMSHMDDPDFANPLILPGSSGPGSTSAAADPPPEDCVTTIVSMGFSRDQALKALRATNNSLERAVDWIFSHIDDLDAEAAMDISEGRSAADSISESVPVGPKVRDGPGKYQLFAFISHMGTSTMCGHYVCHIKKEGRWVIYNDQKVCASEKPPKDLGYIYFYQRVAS
In short: as §1

USP54 = USP54 (UniProt Q70EL1)
Sequence of USP54 (Q70EL1 whole entry): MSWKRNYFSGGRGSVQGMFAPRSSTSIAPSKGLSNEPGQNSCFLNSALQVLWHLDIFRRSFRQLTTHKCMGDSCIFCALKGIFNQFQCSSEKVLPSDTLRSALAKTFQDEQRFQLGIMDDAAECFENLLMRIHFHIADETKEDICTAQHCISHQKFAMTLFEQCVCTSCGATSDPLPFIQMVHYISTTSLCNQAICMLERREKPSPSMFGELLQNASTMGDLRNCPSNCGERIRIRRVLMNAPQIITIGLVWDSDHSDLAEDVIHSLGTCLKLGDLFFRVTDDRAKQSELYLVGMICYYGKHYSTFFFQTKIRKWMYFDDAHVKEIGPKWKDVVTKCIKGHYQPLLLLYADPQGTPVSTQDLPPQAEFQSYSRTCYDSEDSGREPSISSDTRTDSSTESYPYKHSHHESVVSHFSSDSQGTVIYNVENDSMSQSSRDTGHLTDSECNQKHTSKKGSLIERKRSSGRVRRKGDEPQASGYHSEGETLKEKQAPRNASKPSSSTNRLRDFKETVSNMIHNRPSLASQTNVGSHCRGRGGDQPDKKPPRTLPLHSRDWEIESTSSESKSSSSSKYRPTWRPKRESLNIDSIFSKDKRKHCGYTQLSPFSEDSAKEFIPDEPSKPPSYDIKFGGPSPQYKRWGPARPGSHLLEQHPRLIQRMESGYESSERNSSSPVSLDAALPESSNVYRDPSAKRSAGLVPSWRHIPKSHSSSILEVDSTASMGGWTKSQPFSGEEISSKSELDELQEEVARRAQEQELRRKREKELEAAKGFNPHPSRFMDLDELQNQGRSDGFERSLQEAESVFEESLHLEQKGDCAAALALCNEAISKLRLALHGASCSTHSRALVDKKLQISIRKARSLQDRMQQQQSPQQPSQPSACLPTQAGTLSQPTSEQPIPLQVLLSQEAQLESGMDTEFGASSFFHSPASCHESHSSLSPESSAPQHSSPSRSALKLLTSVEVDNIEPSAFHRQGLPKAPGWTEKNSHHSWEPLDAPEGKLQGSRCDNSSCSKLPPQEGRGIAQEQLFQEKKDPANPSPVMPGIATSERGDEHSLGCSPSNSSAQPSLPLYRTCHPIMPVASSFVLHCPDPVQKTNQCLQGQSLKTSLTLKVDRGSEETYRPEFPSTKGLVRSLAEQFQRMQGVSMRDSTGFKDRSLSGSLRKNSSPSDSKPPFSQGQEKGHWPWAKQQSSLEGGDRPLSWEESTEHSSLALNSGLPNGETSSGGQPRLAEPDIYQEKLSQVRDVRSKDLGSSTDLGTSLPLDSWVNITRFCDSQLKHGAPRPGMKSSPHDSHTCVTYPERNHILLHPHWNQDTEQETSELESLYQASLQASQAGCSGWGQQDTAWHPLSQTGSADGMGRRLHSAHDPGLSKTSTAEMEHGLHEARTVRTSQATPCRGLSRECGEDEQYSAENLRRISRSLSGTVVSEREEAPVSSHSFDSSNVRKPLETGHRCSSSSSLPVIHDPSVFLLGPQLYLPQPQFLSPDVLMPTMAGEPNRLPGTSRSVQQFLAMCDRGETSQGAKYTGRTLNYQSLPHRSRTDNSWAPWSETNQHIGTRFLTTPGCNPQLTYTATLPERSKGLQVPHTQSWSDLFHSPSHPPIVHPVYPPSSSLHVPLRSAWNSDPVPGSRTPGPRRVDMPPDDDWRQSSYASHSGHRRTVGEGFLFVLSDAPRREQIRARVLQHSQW
In short: as §1

USP7 = USP7 (UniProt Q93009)
Sequence of USP7 (Q93009 whole entry, looked up): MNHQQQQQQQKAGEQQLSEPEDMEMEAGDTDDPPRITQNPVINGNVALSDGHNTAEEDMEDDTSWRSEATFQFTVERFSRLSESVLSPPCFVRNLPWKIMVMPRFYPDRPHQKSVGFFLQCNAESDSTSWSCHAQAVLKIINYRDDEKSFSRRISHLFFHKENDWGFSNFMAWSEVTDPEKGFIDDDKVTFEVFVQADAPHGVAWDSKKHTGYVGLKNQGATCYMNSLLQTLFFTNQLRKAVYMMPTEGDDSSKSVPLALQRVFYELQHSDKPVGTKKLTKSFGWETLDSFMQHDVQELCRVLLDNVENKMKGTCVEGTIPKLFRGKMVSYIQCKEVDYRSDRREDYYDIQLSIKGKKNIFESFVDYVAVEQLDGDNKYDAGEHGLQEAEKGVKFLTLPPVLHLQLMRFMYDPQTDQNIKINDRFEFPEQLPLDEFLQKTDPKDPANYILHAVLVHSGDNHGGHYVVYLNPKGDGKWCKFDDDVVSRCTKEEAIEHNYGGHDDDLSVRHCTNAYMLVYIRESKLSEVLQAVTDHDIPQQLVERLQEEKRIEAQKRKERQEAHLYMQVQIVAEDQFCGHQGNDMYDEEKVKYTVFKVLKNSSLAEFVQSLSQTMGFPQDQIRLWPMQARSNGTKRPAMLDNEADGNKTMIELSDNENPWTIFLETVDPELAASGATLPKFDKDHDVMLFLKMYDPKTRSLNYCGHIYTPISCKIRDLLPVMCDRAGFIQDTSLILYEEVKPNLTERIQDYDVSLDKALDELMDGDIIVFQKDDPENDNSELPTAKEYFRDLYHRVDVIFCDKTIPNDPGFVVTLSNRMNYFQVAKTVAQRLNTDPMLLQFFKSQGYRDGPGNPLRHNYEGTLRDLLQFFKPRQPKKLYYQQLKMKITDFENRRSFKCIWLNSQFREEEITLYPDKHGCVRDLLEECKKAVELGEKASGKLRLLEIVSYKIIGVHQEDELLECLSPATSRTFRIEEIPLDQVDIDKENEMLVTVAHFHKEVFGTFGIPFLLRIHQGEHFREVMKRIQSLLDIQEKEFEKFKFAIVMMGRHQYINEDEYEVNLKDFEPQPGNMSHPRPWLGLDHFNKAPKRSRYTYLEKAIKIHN
In short: as §1

USP8 = biological target: T5, USP8 (UniProt P40818)
T5 sequence (whole entry): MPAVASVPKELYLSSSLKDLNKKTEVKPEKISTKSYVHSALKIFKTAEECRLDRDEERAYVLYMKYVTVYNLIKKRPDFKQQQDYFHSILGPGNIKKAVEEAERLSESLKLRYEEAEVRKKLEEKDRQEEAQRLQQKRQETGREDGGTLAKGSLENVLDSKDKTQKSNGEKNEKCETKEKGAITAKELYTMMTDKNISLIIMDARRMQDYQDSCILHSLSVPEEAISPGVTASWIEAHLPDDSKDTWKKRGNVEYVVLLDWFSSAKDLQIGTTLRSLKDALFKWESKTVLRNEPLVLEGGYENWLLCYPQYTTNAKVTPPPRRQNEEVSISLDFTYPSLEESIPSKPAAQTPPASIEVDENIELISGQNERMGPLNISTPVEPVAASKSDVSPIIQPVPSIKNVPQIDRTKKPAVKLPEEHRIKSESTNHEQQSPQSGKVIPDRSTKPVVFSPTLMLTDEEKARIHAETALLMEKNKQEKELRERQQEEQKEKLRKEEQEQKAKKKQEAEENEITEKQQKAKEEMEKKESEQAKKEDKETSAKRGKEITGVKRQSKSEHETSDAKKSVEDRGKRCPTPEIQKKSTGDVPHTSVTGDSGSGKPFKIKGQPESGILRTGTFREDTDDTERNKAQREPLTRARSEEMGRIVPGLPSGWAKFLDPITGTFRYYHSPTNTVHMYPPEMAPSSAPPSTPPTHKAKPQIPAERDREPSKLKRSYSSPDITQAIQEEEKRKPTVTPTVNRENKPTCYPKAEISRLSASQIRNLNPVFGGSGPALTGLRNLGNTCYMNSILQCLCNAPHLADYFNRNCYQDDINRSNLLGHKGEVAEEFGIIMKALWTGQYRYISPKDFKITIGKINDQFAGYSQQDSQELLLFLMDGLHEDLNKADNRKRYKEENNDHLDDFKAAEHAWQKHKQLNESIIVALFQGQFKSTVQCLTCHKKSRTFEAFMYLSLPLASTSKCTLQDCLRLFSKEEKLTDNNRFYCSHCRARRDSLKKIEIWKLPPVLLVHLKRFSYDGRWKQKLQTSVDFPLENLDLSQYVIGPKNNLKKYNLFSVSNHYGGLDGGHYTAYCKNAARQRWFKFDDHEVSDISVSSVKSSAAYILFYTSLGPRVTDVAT
In short: as §1

Measured: log2 ratio of Biotin-Ahx-Ub-VS probe labelling

O=C(CCl)N1CCc2nc[nH]c2C1c1ccc(Cl)cc1 (stereo not drawn)
active: USP48 -1.05 | USP7 -1.31
inactive: USP42 -0.0471 | USP46 -0.363 | USP47 -0.614 | USP5 -0.146 | USP54 0.015 | USP8 0.126
